ID4 binder: binders of human ID4 protein; small molecule microarray, Flag-ID4 binding, fluorescence F/B; calls only; 31,000 tested, 1.2% active; call rule not given here;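 note: a binder raises fluorescence above local background on the spot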
Target sequence (P47928 whole entry, looked up): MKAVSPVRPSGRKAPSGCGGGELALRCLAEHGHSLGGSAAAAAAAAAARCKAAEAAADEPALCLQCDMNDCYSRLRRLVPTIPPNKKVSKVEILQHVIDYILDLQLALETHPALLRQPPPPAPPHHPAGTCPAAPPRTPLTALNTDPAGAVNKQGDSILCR
mut p53 react: mutant p53 pathway reactivation | activation, % at 9.98 µM | SW480 PUMA-promoter luciferase | AID 624151 | 28,000 tested, 1.5% active; in the data active = activation above about 52%; inconclusive = no clear call, values can overlap the other calls
A number is an active result; - = inactive; ? = inconclusive; . = not tested or not shown; + = active, no number. Only some compounds are listed: those with a hit (about 2.3% of all), similar ones and a draw of the others.

SMILES | ID4 binder | mut p53 react
CNC[C@H]1Oc2c(NC(=O)c3cnccn3)cccc2C(=O)N([C@H](C)CO)C[C@H]1C | - | -
O=[N+]([O-])c1ccccc1OCCCCSc1ncccn1 | - | -
COC(=O)c1c(NC(=S)NCc2cc(C)n(C)n2)sc2c1CCCCCC2 | - | -
C[C@@H]1CCCCO[C@@H](CN(C)Cc2ccncc2)[C@H](C)CN([C@@H](C)CO)C(=O)c2cc(NC(=O)Nc3ccccc3)ccc2O1 | - | -
COc1ccc(OCC(=O)Nc2ccc3nn(-c4ccc(Cl)cc4)nc3c2)cc1 | - | -
Cc1ccc(-c2noc(CCC(=O)NC(C)(C)C)n2)cc1 | - | 61
Cc1ccc(OCC(=O)Nc2ccccc2C#N)cc1C | - | 83
Cc1noc(C)c1NC(=O)N(C)C[C@H]1OCCCC[C@@H](C)Oc2ccc(NS(=O)(=O)c3cccs3)cc2C(=O)N([C@H](C)CO)C[C@H]1C | + | -
Cc1ccc(OCCCn2c(CO)nc3ccccc32)cc1 | - | 63
C[C@H](CO)N1C[C@H](C)[C@@H](CN(C)S(=O)(=O)c2cccs2)OCCCC[C@H](C)Oc2ccc(NS(C)(=O)=O)cc2C1=O | + | -
CCOc1ccc(NC(=O)CSc2nnc(-c3ccc(Cl)cc3)n2C)cc1 | - | -
O=C(O)COc1cccc(-c2nc3ccccc3s2)c1 | - | -
COC(=O)COc1ccc(NC(=O)c2ccc(OC)c([N+](=O)[O-])c2)cc1 | - | -
O=c1cc(-c2ccccc2)oc2ccccc12 | - | .
Cc1noc(C)c1NC(=O)N(C)C[C@H]1Oc2ccc(NS(=O)(=O)c3cccs3)cc2C(=O)N([C@@H](C)CO)C[C@@H]1C | - | -
O=C(CSc1nnc(-c2cccnc2)n1-c1ccccc1)N1CCN(c2ccc(F)cc2)CC1 | + | -
COc1cc([N+](=O)[O-])ccc1NC(=S)NCc1cccnc1 | - | -
Cc1ccc(C(=O)CC2(O)C(=O)N(CCCC#N)c3ccccc32)o1 (stereo unspecified) | - | -
O=C(CSc1nc(O)cc(=O)n1-c1ccccc1)Nc1ccccc1Cl | - | -
C=CCSc1nccc(-c2sc3ccc(Cl)cc3c2C)n1 | - | -
COC(=O)c1c(-c2ccc(F)cc2)csc1NC(=O)CSc1ncnc2sc3c(c12)CCC3 | - | -
CCCNC(=O)N(C)C[C@H]1Oc2ncc(-c3ccc(C(=O)N(C)C)cc3)cc2C(=O)N([C@H](C)CO)C[C@H]1C | + | -
O=C(CCN1C(=O)c2ccccc2C1=O)Nc1ccc(-c2nc3ccccc3o2)cc1 | - | -
Cc1noc(C)c1NC(=O)N(C)C[C@@H]1OCCCC[C@@H](C)Oc2ccc(NS(=O)(=O)c3cccs3)cc2C(=O)N([C@@H](C)CO)C[C@H]1C | - | -
CCOC(=O)c1c(NC(=O)CSc2ncccn2)sc2c1CCCC2 | - | -
SMILES | ID4 binder | mut p53 react
CCC(=O)Nc1ccc2c(c1)C(=O)N(C)C[C@@H](OC)[C@H](C)CN(CC1CC1)[C@H](C)CO2 | - | .
CNC(=O)c1cc2c(cn1)[nH]c1ccccc12 | - | .
COC(=O)c1c(NC(=S)NCc2ccccn2)sc2c1CCC2 | - | 68
CC1(C)CC(=O)C2=C(C1)N(Cc1cccnc1)C(=O)C2(NC(=O)c1ccc(Cl)cc1Cl)C(F)(F)F (stereo unspecified) | - | -
O=C(C[C@H]1CC[C@H](NC(=O)C2CCC2)[C@H](CO)O1)NCCCN1CCOCC1 | - | .
O=c1c(-c2ccc(O)cc2)coc2cc(O)cc(O)c12 | - | 53
O=C(CCCN1C(=O)c2ccccc2C1=O)Nc1ccc(Nc2ccccc2)cc1 | - | 55
Cn1c(SCC(=O)Nc2ccc(Cl)cc2Cl)nnc1-c1ccc(Br)cc1 | - | -
C[C@@H]1CN([C@@H](C)CO)C(=O)Cc2cc(NC(=O)Cc3ccccc3)ccc2O[C@H]1CN(C)C(=O)Nc1ccccc1 | + | -
O=C(Cn1cnc2sc(-c3ccccc3)cc2c1=O)Nc1ccccc1 | - | -
O=C(Nc1ccc(Br)cc1)c1ccc(NS(=O)(=O)c2cccc3cccnc23)cc1 | - | -
CCc1ccc(OCC(=O)Nc2ccc(C)cc2[N+](=O)[O-])cc1 | - | 66
O=C(COc1ccc(Br)cc1)Nc1ccc2oc(-c3ccc(F)cc3)nc2c1 | - | 69
CC(Oc1ccc(Br)cc1)c1nc(-c2ccccn2)no1 (stereo unspecified) | - | 60
O=C(CSc1nnc(-c2ccncc2)o1)Nc1ccccc1 | - | -
CNC[C@@H]1Oc2ncc(-c3ccccc3)cc2C(=O)N([C@H](C)CO)C[C@@H]1C | - | -
O=C1C(=O)N(CCc2ccccc2)C(c2ccco2)C1C(=O)c1cc2ccccc2o1 (stereo unspecified) | - | -
Cc1ccc(N(CC(=O)Nc2c(C)n(C)n(-c3ccccc3)c2=O)S(C)(=O)=O)cc1Cl | + | -
Cc1ccc2c(c1)c1nc3ccccc3nc1n2CC(=O)N(c1ccccc1)C(C)C | - | -
Cc1c(NC(=O)CN(c2cccc(F)c2)S(C)(=O)=O)c(=O)n(-c2ccccc2)n1C | - | -
Cc1c(C(=O)Nc2nnc(SCc3ccccc3F)s2)oc2ccccc12 | - | -
COc1ccc(OC(C)c2nc(-c3cccnc3)no2)cc1 (stereo unspecified) | - | -
Cc1ccc(C(=O)CSc2nc(C)nc3sc4c(c23)CCCC4)cc1 | - | -
Cc1nn2c(-c3cccc(NC(=O)CN4CCOCC4)c3)nnc2c2ccccc12 | - | 53
CC(=O)C(C)Sc1ncnc2sc(-c3ccccc3)cc12 (stereo unspecified) | - | 72.6
SMILES | ID4 binder | mut p53 react
CC1=CCC(C(=O)O)C(C(=O)Nc2ccc(OC(F)(F)F)cc2)C1 (stereo unspecified) | - | -
CNC[C@@H]1Oc2ccc(NS(=O)(=O)c3cccs3)cc2CC(=O)N([C@H](C)CO)C[C@H]1C | + | -
N#Cc1ccc(-c2cccs2)nc1SCC(=O)Nc1sc2c(c1C#N)CCCC2 | - | -
Cc1nnc(SCC(=O)Nc2c(C)n(C)n(-c3ccccc3)c2=O)s1 | - | -
CC(=O)c1cccc(N(CC(=O)Nc2ccc(F)cc2F)S(C)(=O)=O)c1 | - | 60
Cn1c(SCc2nc(-c3cccs3)no2)nnc1-c1ccccc1 | - | -
CCCC(=O)Nc1ccc2c(c1)OC[C@@H](C)N(Cc1cccc(F)c1)C[C@@H](C)[C@H](OC)CN(C)C2=O | - | .
COC(=O)c1ccc(Cl)c(NC(=O)CSc2nc3c(c(C(F)(F)F)n2)CCCC3)c1 | - | -
c1ccc2c(c1)OCC(c1nnc3sc(-c4ccncc4)nn13)O2 (stereo unspecified) | - | -
CC(C)NS(=O)(=O)c1ccc(OCC(=O)O)c(Cl)c1 | - | -
C[C@H]1CN([C@@H](C)CO)C(=O)Cc2cc(NC(=O)Cn3cnnn3)ccc2O[C@@H]1CN(C)C(=O)Nc1ccccc1 | - | -
Brc1ccc(CNc2nc3ccccc3n2CCN2CCOCC2)cc1 | - | -
C/C=C/c1cnc2c(c1)C(=O)N([C@@H](C)CO)C[C@@H](C)[C@@H](CN(C)C(=O)Nc1cccc(OC)c1)O2 | . | -
C[C@H]1CN([C@@H](C)CO)C(=O)c2cc(-c3cccnc3)cnc2O[C@@H]1CN(C)C | + | .
Cn1c(SCc2nc(-c3cccs3)no2)nnc1-c1ccco1 | + | -
CC(C)(C)OC(=O)CC[C@]12N=C(c3ccc(OCCCO)cc3)O[C@H]1c1ccccc1CN(CCS(=O)(=O)c1ccccc1)C2=O | - | .
C[C@@H]1CN([C@H](C)CO)C(=O)c2cc(NC(=O)Cn3cnnn3)ccc2O[C@@H]1CN(C)C(=O)Nc1ccccc1 | . | -
Cc1nn2c(-c3cccc(NC(=O)CSc4nc5ccccc5o4)c3)nnc2c2ccccc12 | - | 74
O=C(CSc1nc2ccccc2o1)Nc1ccc(N2CCOCC2)c(Cl)c1 | - | 96
C[C@@H]1CCCCO[C@@H](CN(C)C(=O)Nc2ccccc2)[C@H](C)CN([C@H](C)CO)C(=O)c2cc(NC(=O)Nc3ccccc3)ccc2O1 | + | -

Bioassay records deposited in PubChem BioAssay by Broad Institute.
